We go through 69 compounds from the antibiotic and cytotoxicity screens of Wong et al. (2023).

Each structure is given as a SMILES string. Hit rate of the full screen: of about 39,000 compounds, about 3,300 (8.5%) were called active. For the sample, actives were picked, then their nearest neighbours and some compounds at random.

In the assay the test system is HepG2. Briefly: cytotoxicity call (relative viability < 0.9). As to conditions: 10 µM.
Regarding `CN1C(=O)c2cc(NC(=O)C3CCOCC3)ccc2OC[C@H]2O[C@H](CC(=O)NCCc3ccncc3)CC[C@H]21`, the cytotoxicity call is “inactive”. Take `C[C@H]1CCCCO[C@@H](CN(C)CC2CCCCC2)[C@@H](C)CN([C@@H](C)CO)C(=O)c2cc(NC(=O)Nc3cccc4ccccc34)ccc2O1`: the cytotoxicity call is “active”.

`COc1ccc2c3c([nH]c2c1)[C@H](CO)N(Cc1ccccc1)C[C@]13CCN(CC1)C(=O)Nc1cccc(c1)F`: the cytotoxicity call is “inactive”. In the case of `Oc1ccc2ccccc2c1`, the cytotoxicity call is “inactive”. As for `C[C@@H]1CCCCO[C@H](CN(C)Cc2ccc3c(c2)OCO3)[C@@H](C)CN([C@H](C)CO)C(=O)c2cc(NC(=O)Nc3ccc4c(c3)OCO4)ccc2O1`, the cytotoxicity call was “inactive”. Regarding `C[C@H](O)C#Cc1cnc2c(c1)C(=O)N([C@@H](C)CO)C[C@@H](C)[C@H](CN(C)C(=O)Nc1ccc(C(F)(F)F)cc1)O2`, the cytotoxicity call is “inactive”.

For `C[C@@H]1CN([C@H](C)CO)C(=O)c2cc(NC(=O)c3ccccc3)ccc2O[C@@H](C)CCCCO[C@@H]1CN(C)C(=O)Nc1cccc2ccccc12`, the cytotoxicity call was “inactive”. `C[C@H](CO)N1C[C@H](C)[C@H](CN(C)S(=O)(=O)c2cccs2)OCCCC[C@H](C)Oc2ccc(NC(=O)C3CCCCC3)cc2C1=O`: the cytotoxicity call is “inactive”. Turning to `Cc1ccc(S(=O)(=O)Nc2ccc3c(c2)C(=O)N([C@H](C)CO)C[C@@H](C)[C@H](CN(C)C(=O)C2CCCCC2)OCCCC[C@H](C)O3)cc1`, the cytotoxicity call is “inactive”. As for `O=C(C[C@@H]1CC=CCCC(=O)OC[C@@H](Cc2c[nH]c3ccccc23)NC1=O)N[C@@H](CO)Cc1ccccc1`, the entry is “inactive”; as for `C[C@@H]1CN([C@H](C)CO)C(=O)c2cc(C#Cc3ccccc3F)cnc2O[C@H]1CN(C)S(=O)(=O)c1ccccc1F`, “inactive”. In the case of `COc1ccccc1N1CCN(c2ncc(C(=O)N3CCN(c4cccc(Cl)c4)CC3)c3ccccc23)CC1`, the cytotoxicity call was “inactive”.

As for `C[C@@H]1CN([C@@H](C)CO)C(=O)c2cc(NC(=O)Nc3ccccc3)ccc2O[C@@H](C)CCCCO[C@H]1CN(C)CC1CCCCC1`, the cytotoxicity call was “inactive”. For the compound `C[C@@H]1CN([C@@H](C)CO)C(=O)c2cc(NC(=O)Nc3ccc(C(F)(F)F)cc3)ccc2O[C@H]1CN(C)Cc1ccc(Cl)c(Cl)c1`, the cytotoxicity call is “inactive”.

With `C[C@@H]1CN([C@H](C)CO)C(=O)c2cc(NC(=O)Nc3ccc(C(F)(F)F)cc3)ccc2O[C@H]1CN(C)Cc1ccc(Cl)c(Cl)c1`, the cytotoxicity call was “active”. `C[C@@H]1CCCCO[C@H](CN(C)S(=O)(=O)c2ccc(F)cc2)[C@H](C)CN([C@@H](C)CO)C(=O)c2cc(NC(=O)NC3CCCCC3)ccc2O1`: the cytotoxicity call was “inactive”. Regarding `C[C@@H]1CN([C@@H](C)CO)C(=O)c2cccc(NC(=O)Nc3ccc(C(F)(F)F)cc3)c2O[C@@H]1CN(C)S(C)(=O)=O`, the cytotoxicity call was “inactive”. Take `C[C@H](CO)N1C[C@H](C)[C@H](CN(C)Cc2ccc(Cl)c(Cl)c2)Oc2ccc(NS(=O)(=O)c3ccc(F)cc3)cc2C1=O`: the cytotoxicity call was “inactive”. On to `C[C@@H]1CCCCO[C@H](CN(C)C(=O)c2ccccc2)[C@@H](C)CN([C@@H](C)CO)C(=O)c2cc(NC(=O)CCC(F)(F)F)ccc2O1`, for which the cytotoxicity call is “inactive”. For `O=C(C[C@@H]1CC[C@H]2[C@@H](COC[C@@H](O)CN2S(=O)(=O)c2ccccc2)O1)N1CCc2ccccc2C1`, the cytotoxicity call was “inactive”.

With `COCC#Cc1ccc2c(c1)O[C@H](CN(C)C(=O)Nc1ccccc1F)[C@H](C)CN([C@@H](C)CO)S2(=O)=O`, the cytotoxicity call is “inactive”. As for `Cc1ccc(OC[C@@H](O)CN)c(C)c1`, the cytotoxicity call was “inactive”. As for `CCOc1ccc(-n2c([C@@H](C)N(Cc3cccnc3)C(=O)Cc3ccc(OC(F)(F)F)cc3)nc3ncccc3c2=O)cc1`, the cytotoxicity call is “inactive”. Turning to `COC(=O)[C@@]12CC[C@@H](C)[C@@H](C)[C@@H]1C1=CC[C@H]3[C@@]4(C)CC[C@@H](OC(C)=O)C(C)(C)[C@@H]4CC[C@@]3(C)[C@@]1(C)CC2`, the cytotoxicity call was “inactive”.

For the compound `CC(=O)N[C@H](Cc1ccc2ccccc2c1)C(=O)N[C@H](Cc1ccc(Cl)cc1)C(=O)N[C@H](Cc1cccnc1)C(=O)N[C@@H](CO)C(=O)N[C@@H](Cc1ccc(NC(=O)[C@@H]2CC(=O)NC(=O)N2)cc1)C(=O)N[C@H](Cc1ccc(NC(N)=O)cc1)C(=O)N[C@@H](CC(C)C)C(=O)N[C@@H](CCCCNC(C)C)C(=O)N1CCC[C@H]1C(=O)N[C@H](C)C(N)=O`, the cytotoxicity call is “inactive”.

On to `C[C@H]1CCCCO[C@H](CN(C)Cc2ccc(C(=O)O)cc2)[C@@H](C)CN([C@@H](C)CO)C(=O)c2cc(NS(=O)(=O)c3ccccc3)ccc2O1`, for which the cytotoxicity call was “inactive”. Turning to `COc1ccc(NC(=O)Nc2ccc3c(c2)C(=O)N([C@@H](C)CO)C[C@H](C)[C@H](CN(C)Cc2ccc(C(F)(F)F)cc2)OCCCC[C@H](C)O3)cc1`, the cytotoxicity call is “active”. In the case of `COc1cccc(S(=O)(=O)Nc2ccc3c(c2)[C@@H]2C[C@@H](CC(=O)NCc4cccc(F)c4)O[C@H](CO)[C@@H]2O3)c1`, the cytotoxicity call was “inactive”.

With `COc1ccc(NC(=O)Nc2ccc3c(c2)C(=O)N([C@@H](C)CO)C[C@H](C)[C@@H](CN(C)Cc2ccc(C(F)(F)F)cc2)O3)cc1`, the cytotoxicity call is “active”. With `COc1ccc(CNCC(=O)O)cc1`, the cytotoxicity call is “inactive”. Consider `C[C@@H]1CCCCO[C@@H](CN(C)C(=O)Cc2ccccc2)[C@@H](C)CN([C@H](C)CO)C(=O)c2cc(NC(=O)Nc3ccc(F)cc3)ccc2O1`, for which the cytotoxicity call is “inactive”. As to `C[C@@H]1CCCCO[C@H](CN(C)S(=O)(=O)c2ccc(F)cc2)[C@H](C)CN([C@H](C)CO)C(=O)c2cc(NC(=O)Nc3ccc(F)cc3)ccc2O1`, the cytotoxicity call is “active”. For the compound `CCCCc1oc2ccccc2c1C(=O)c1cc(I)c(OCCN(CC)CC)c(I)c1`, the cytotoxicity call was “active”. As for `C[C@H](CO)N1C[C@H](C)[C@H](CN(C)Cc2ccc(-c3ccccc3)cc2)Oc2ccc(NC(=O)Nc3cccc4ccccc34)cc2CC1=O`, the cytotoxicity call is “inactive”.

As to `C[C@@H]1CN([C@H](C)CO)C(=O)c2cc(NC(=O)CCC(F)(F)F)ccc2O[C@@H]1CN(C)Cc1ccc(Oc2ccccc2)cc1`, the cytotoxicity call is “inactive”. As for `O=C(NC1CCN(CCCCC2(C(=O)NCC(F)(F)F)c3ccccc3-c3ccccc32)CC1)c1ccccc1-c1ccc(C(F)(F)F)cc1`, the cytotoxicity call is “active”. As for `C[C@H](CO)N1C[C@H](C)[C@H](CN(C)C(=O)Nc2ccc3c(c2)OCO3)Oc2ccc(NC(=O)CCN3CCOCC3)cc2C1=O`, the cytotoxicity call was “inactive”. As for `C[C@@H](N)CCc1ccc(Br)cc1`, the cytotoxicity call was “inactive”. For the compound `Oc1ccc2ccccc2c1` [beta-NAPHTHOL ], the cytotoxicity call was “active”. As to `C[C@H](CO)N1C[C@H](C)[C@@H](CN(C)S(=O)(=O)c2cccs2)Oc2ccc(NC(=O)Cn3cnnn3)cc2C1=O`, the cytotoxicity call is “inactive”. As for `C[C@@H]1CCCCO[C@@H](CN(C)C(=O)C2CCCCC2)[C@H](C)CN([C@@H](C)CO)C(=O)c2cc(NC(=O)c3ccncc3)ccc2O1`, the entry is “inactive”; as for `C=CCNC(=O)[C@H]1[C@@H]2C(=O)O[C@@H](c3ccccc3)[C@@H](c3ccccc3)N2[C@@H](c2ccc(O)cc2)[C@]12C(=O)N(C(=O)OCCOC)c1ccc(C#CC3(O)CCCCCC3)cc12`, “inactive”; as for `COc1ccc(CN(C)C[C@H]2OCCCC[C@H](C)Oc3ccc(NC(=O)Nc4ccc5c(c4)OCO5)cc3C(=O)N([C@H](C)CO)C[C@H]2C)cc1`, “inactive”. On to `COc1ccc(NC(=O)Nc2cccc3c2O[C@@H](CN(C)Cc2ccc(C(F)(F)F)cc2)[C@H](C)CN([C@@H](C)CO)C3=O)cc1`, for which the cytotoxicity call was “inactive”.

In the case of `C[C@@H]1CN([C@@H](C)CO)C(=O)c2cc(NC(=O)CCC(F)(F)F)ccc2O[C@@H](C)CCCCO[C@H]1CN(C)Cc1ccc(C(F)(F)F)cc1`, the cytotoxicity call was “inactive”. Take `COc1ccccc1[C@@H](NC(=O)C1CCN(Cc2ccc(Oc3ccccc3)cc2)CC1)c1ccccn1`: the cytotoxicity call was “inactive”. To `C[C@@H]1CN([C@@H](C)CO)C(=O)c2cc(NC(=O)Nc3cccc4ccccc34)ccc2O[C@@H](C)CCCCO[C@@H]1CN(C)Cc1ccncc1` belongs “inactive”; to `CO[C@H]1CN(C)C(=O)c2cc(NS(=O)(=O)c3cn(C)cn3)ccc2OC[C@H](C)N(CC2CC2)C[C@H]1C`, “inactive”. As for `O=C(C[C@H]1CC=CC[C@H](NC(=O)OCC2c3ccccc3-c3ccccc32)C(=O)OCCNC1=O)NCCO`, the cytotoxicity call was “inactive”. With `CCC(CO)NCCNC(CC)CO.Cl.Cl` (centres undefined), the cytotoxicity call is “inactive”. To `NNS(=O)(=O)c1ccc(Cl)cc1` belongs “inactive”; to `C[C@@H]1CN([C@@H](C)CO)C(=O)Cc2cc(NC(=O)Cc3ccccc3)ccc2O[C@@H]1CN(C)S(=O)(=O)c1ccc(F)cc1`, “inactive”. Regarding `O=C(C[C@@H]1C[C@@H]2c3cc(NC(=O)c4ccc5c(c4)OCO5)ccc3O[C@@H]2[C@H](CO)O1)NCC(F)(F)F`, the cytotoxicity call is “inactive”. As for `O=c1nc(NCc2cccnc2)cn[nH]1`, the cytotoxicity call is “inactive”. Turning to `C[C@H](CO)N1C[C@H](C)[C@H](CN(C)C(=O)Nc2cccc3ccccc23)Oc2c(NC(=O)c3nc4ccccc4s3)cccc2C1=O`, the cytotoxicity call is “inactive”. For `COC(=O)c1ccc(O)c(O)c1`, the cytotoxicity call was “inactive”. To `C[C@@H]1CN([C@@H](C)CO)C(=O)c2cccc(NC(=O)Nc3ccc(C(F)(F)F)cc3)c2O[C@H]1CN(C)Cc1ccc(Cl)c(Cl)c1` belongs “active”; to `C[C@@H]1CN([C@@H](C)CO)C(=O)c2cc(NC(=O)c3ccccc3)ccc2O[C@@H](C)CCCCO[C@H]1CN(C)Cc1ccncc1`, “inactive”; to `COc1ccc2c3c([nH]c2c1)[C@@H](CO)N(C[C@]13CCN(CC1)Cc1ccccc1OC)C(=O)Nc1ccc(cc1)F`, “active”.

As for `O=C(Nc1cccc([N+](=O)[O-])c1)C(=O)NC1CC1`, the cytotoxicity call was “inactive”.

For `C[C@@H]1CCCCO[C@@H](CN(C)CC2CCCCC2)[C@@H](C)CN([C@@H](C)CO)C(=O)c2cc(NC(=O)Nc3ccc(F)cc3)ccc2O1`, the cytotoxicity call is “inactive”.

Turning to `NC(=O)c1ccc[n+](CC(=O)c2ccccc2)c1`, the cytotoxicity call was “inactive”.

On to `C[C@@H]1CCCCO[C@@H](CN(C)C(=O)C2CCCCC2)[C@H](C)CN([C@@H](C)CO)C(=O)c2cc(NC(=O)NC3CCCCC3)ccc2O1`, for which the cytotoxicity call is “inactive”. In the case of `COc1ccc(S(=O)(=O)Nc2cccc3c2O[C@H](CN(C)S(=O)(=O)c2ccc(C)cc2)[C@H](C)CN([C@H](C)CO)C3=O)cc1`, the cytotoxicity call was “inactive”. As for `COc1ccccc1S(=O)(=O)N[C@H]1C=C[C@H](CC(=O)N2CCOCC2)O[C@@H]1CO`, the entry is “inactive”; as for `CCO[C@@H]1OC(C(=O)N2CCN(Cc3ccccc3)CC2)=C[C@H](c2ccc(C(F)(F)F)cc2)[C@H]1CCCOC(=O)NCCCCCC(=O)NO`, “inactive”; as for `C[C@@H]1CCCCO[C@H](CN(C)Cc2ccccc2)[C@H](C)CN([C@H](C)CO)C(=O)c2cc(NC(=O)c3ccccc3)ccc2O1`, “inactive”. Regarding `C[C@H]1CN([C@@H](C)CO)C(=O)c2cc(NC(=O)Nc3ccc(F)cc3)ccc2O[C@@H]1CN(C)Cc1ccc(-c2ccccc2)cc1`, the cytotoxicity call was “inactive”.

`COc1cccc(NC(=O)N(C)C[C@@H]2Oc3cc(C#CC4(O)CCCC4)ccc3S(=O)(=O)N([C@H](C)CO)C[C@H]2C)c1`: the cytotoxicity call was “inactive”.
